# Experimental data: PubChem BioAssay (NCI)
# This is part of a sample that, as a whole, favours compounds with a hit. Of some 79,000 tested, about 15% had one in any assay. A number with no mark means an inactive call. Cut-off read from the data, not from the text of the source: active = growth inhibition above about 70%; inactive = the rest.
# Assay: NCI Yeast Anticancer Drug Screen. Data for the mlh1 rad18 strain (AID 175)
# Settings: S. cerevisiae mlh1 rad18 strain growth inhibition; at 50.0 µM; hits give high values
# Method in brief: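 Growth inhibition of the yeast strain was measured after compound exposure and expressed relative to vehicle-treated controls. The strain carries defined defects in DNA damage repair.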
row,Structure (SMILES),growth inhibition [%]
1,CCC(CC)OCc1ccccc1,1.1
2,CCCCCCC(C)(O)C(C)O (stereo not drawn),9.2
3,CC[N+](C)(CC)c1cccc(OC(=O)N2CCCCC2)c1,-16.9
4,S=C1Cc2c(-c3ccccc3)cc(-c3ccc(Cl)cc3)nc2-c2ccccc2N1,-4.25
5,CCCC(=O)/C=C\c1ccccc1,-10.7
6,Cc1ccc(S(=O)(=O)NCNS(=O)(=O)c2ccc(C)cc2)cc1,-35.6
7,N#C/C(=C\C=C\c1ccccc1)C(N)=O,-49.8
8,O=C(C#CP(=O)(O)c1ccccc1)c1ccccc1,3.05
